# Assay results from PubChem BioAssay AID1851 (National Center for Advancing Translational Sciences (NCATS), 2009).
# “And” between values parts separate entries of the source, which are not always exact repeats. Identical values can stand only once. About 5,700 (36%) of roughly 16,000 compounds were called active. About 24% were inconclusive and are not listed. Calls follow the shape of the dose curve; as a rule, active = well fitted curve in the direction sought with a large enough effect; inconclusive = small, poorly fitted or top-dose-only effect, or effect the other way; inactive = no such curve, though single readings can be large or run the other way. Some of the results follow. Square brackets hold non-standard residues; d marks the D form. Peptide text beside a SMILES is read from it.
# Molecular target: Cytochrome P450 1A2 (Homo sapiens) (UniProt P05177)
# Sequence (P05177 whole entry, looked up): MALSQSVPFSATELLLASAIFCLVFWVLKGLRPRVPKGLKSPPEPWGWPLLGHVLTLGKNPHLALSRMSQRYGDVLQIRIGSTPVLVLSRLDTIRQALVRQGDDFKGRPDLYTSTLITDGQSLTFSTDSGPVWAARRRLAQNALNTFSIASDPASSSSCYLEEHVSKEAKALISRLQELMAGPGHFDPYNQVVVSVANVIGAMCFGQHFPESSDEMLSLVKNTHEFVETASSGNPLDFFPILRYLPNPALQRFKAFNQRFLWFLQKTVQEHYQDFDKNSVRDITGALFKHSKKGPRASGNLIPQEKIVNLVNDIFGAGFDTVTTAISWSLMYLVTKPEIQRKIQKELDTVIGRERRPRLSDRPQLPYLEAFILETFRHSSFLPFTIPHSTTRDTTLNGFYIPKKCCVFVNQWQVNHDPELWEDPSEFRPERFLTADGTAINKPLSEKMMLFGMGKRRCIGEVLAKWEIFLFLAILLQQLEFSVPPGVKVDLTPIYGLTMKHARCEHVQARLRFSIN
# Assay: Cytochrome panel assay with activity outcomes
# Details: recombinant CYP, pro-luciferin dealkylation, luminescence, p450-cyp1a2; series mostly up to 57.1 µM
# % is scaled to controls: 0 for no effect and ±100 for the full control effect.
SMILES,AC50,"activity, negative = inhibition"
C[C@H](O)[C@H](O)[C@@H]1CNc2nc(N)[nH]c(=O)c2N1,inactive,
CCOC(=O)CCN1C(=O)[C@H]2[C@@H]3[C@H](O)[C@H](O)CC(=O)[C@H]3CC[C@H]2C1=O,,-2.79% [at 11.4 µM] (inactive) and -9.9% [at 11.4 µM] (inactive)
c1ccc2cc(-c3csnn3)ccc2c1,0.112 µM (active),
COc1cc(C)ccc1OCCCOc1ccccc1Br,1.58 µM (active),
COc1ccc(C(=O)N2CCC3(CCCN(Cc4ccccc4OC)C3)CC2)cc1,inactive,
C#CCCCO/N=C1/C[C@@H](O)[C@@H](O)[C@@H]2[C@@H]3C(=O)N(CC)C(=O)[C@H]3CC[C@@H]12,,-3.56% [at 11.4 µM] (inactive)
Cc1cccc(NC(=S)NNC(=O)c2csc3c2CCCC3)c1,8.91 µM (active),
CCOc1cc(/C=C2/C(=N)N3C=CSC3=NC2=O)ccc1OCCCOc1ccccc1C,inactive,
O=C(NCCCN1CCCCCC1)C1CC(=O)N(CCc2ccccc2)C1 (centres undefined),inactive,
CO[C@H]1COC(=O)[C@@H](Cc2ccccc2)NC(=O)[C@@H](C)COC(=O)CCC[C@@H]1C,,-3.47% [at 11.4 µM] (inactive)
O=C(Nc1ccc(Nc2ccc3c(c2)C(=O)c2ccccc2C3=O)c2c1C(=O)c1ccccc1C2=O)c1ccccc1,1.58 µM (active),
NCC(=O)N[C@H](CO)C(=O)O (H-Gly-[dS]-OH),,-8.79% [at 11.4 µM] (inactive)
Cc1nn(-c2ccc(F)cc2)c(C)c1NS(=O)(=O)c1ccc2ccccc2c1,15.8 µM (active),
O=C(Nc1ccc(Cl)cc1)OCc1cc(-c2ccccc2Cl)on1,0.447 µM (active),
O=C(/C=C/c1ccccc1Cl)NCCN1CCOCC1,inactive,
Cc1c2c(nc3c(C(=O)NC4CCCC4)cnn13)CCCC2,2.82 µM (active),
COCCn1c(=O)cnc2cnc(Nc3ccccc3)nc21,1 µM (active),
O=C(c1ccncc1)N1CCC2(CCN(Cc3nccs3)CC2)CC1,inactive,
CN(C)[C@@H]1C(=O)C(C(N)=O)=C(O)[C@]2(O)C(=O)C3=C(O)c4c(O)ccc(Cl)c4[C@H](O)[C@H]3C[C@@H]12,inactive,
CCCNC(=O)OC[C@H]1O[C@@H](CCO/N=C2/[C@H]3O[C@@H]3[C@@H](O)[C@H]3[C@H]2CCn2c(=O)n(-c4ccccc4)c(=O)n23)C=C[C@@H]1Oc1ccc(OC)cc1,,-12.7% [at 11.4 µM] (inactive)
C=CCNC(=O)c1csc(-c2ccccc2)n1,0.631 µM (active),
C#CCCCO/N=C1/C[C@@H](O)[C@@H](O)[C@@H]2[C@@H]3C(=O)N([C@@H](C)c4ccccc4)C(=O)[C@H]3CC[C@H]12,,0.735% [at 11.4 µM] (inactive)
COC(=O)[C@@]1(Cc2ccc(F)cc2)[C@H]2c3cc(C(=O)N(C)C)n(CCCNc4ccc(C(F)(F)F)cc4Cl)c3C[C@H]2CN1C(=O)c1ccccc1,inactive,
CN1CCN(c2ncc3nc(-c4ccc(Cl)cc4)c(=O)n(C4CC4)c3n2)CC1,15.8 µM (active),
O=[N+]([O-])c1cc(Cc2cc([N+](=O)[O-])c3cccnc3c2O)c(O)c2ncccc12,,-31.1% [at 2.29 µM] (inactive)
Cn1nc(-c2ccc(N3CCOCC3)c(NS(=O)(=O)c3ccc(Cl)cc3)c2)c2ccccc2c1=O,inactive,

SMILES,AC50,"activity, negative = inhibition"
O=C(CSc1ccc(Cl)cc1)Nc1ccc(N2CCN(c3ccccc3)CC2)c(F)c1,inactive,
CN(C)C(=O)c1ccc(-c2ccc3ncnc(NCc4ccccc4)c3c2)cc1,15.8 µM (active),
Cc1ccc(S(=O)(=O)NCC(=O)N(CC(=O)NCc2ccco2)Cc2cccs2)cc1,inactive,
COc1ccc(CN[C@H](C)C(=O)O)cc1,,-2.04% [at 11.4 µM] (inactive)
COc1cccc(N2C(=O)C(CC(=O)Nc3ccccc3)N(C3CCCCC3)C2=O)c1 (centres undefined),inactive,
O=C(Nc1ccc2nc(-c3ccc(Br)o3)[nH]c2c1)c1ccco1,3.55 µM (active),
CN1CCC(=C2c3ccccc3C=Cc3ccccc32)CC1,inactive,
COc1ccccc1CCn1c(=O)c(-c2cn(C)c3ccccc23)nc2cncnc21,1.26 µM (active),
Cc1cc(C)c(S(=O)(=O)N2CCN(c3ccc([N+](=O)[O-])c(NCC4CCCO4)c3)CC2)c(C)c1 (centres undefined),inactive,
O=C(Nc1cnn(Cc2ccc(Cl)cc2Cl)c1)c1cc(-c2cccs2)on1,2.51 µM (active),
Cc1cccc(NC(=O)Cn2c(=O)oc3ccccc32)c1,15.8 µM (active),
NCCCCCCCCCCN,inactive,
N[C@@H](Cc1cccc([N+](=O)[O-])c1)C(=O)O,,-10.6% [at 11.4 µM] (inactive)
CC(C)On1c(SC(C)C)nc2ccccc2c1=O,2 µM (active),
CC(=O)NCCNc1nc(-c2ccc(N(C)C)cc2)nc2ccccc12,3.16 µM (active),
N[C@@](CC(=O)O)(Cc1ccccc1)C(=O)O,,-13.4% [at 2.29 µM] (inactive)
CCN(CC)c1nc2ccccc2[nH]1,15.8 µM (active),
O=C(Cn1c(-c2cscn2)nc2ccccc21)Nc1cc(F)ccc1F,2.51 µM (active),
CC(=O)Nc1ccc(N2C(=O)CC(c3ccccc3)CC2=O)cc1,inactive,
CCCCn1nc2cc(C(=O)NCCCCc3ccccc3)ccc2c1OCC,inactive,
Cc1cc(OCCNCCO)cc(C)c1Cl,2 µM (active),
Cn1ncc2c(NCCc3ccccc3)nc(Cl)nc21,2.51 µM (active),
CC(=O)N1CCC[C@@]2(CCN(Cc3nccs3)C2)C1,inactive,
Cc1cc(C)nc(NS(=O)(=O)c2ccc(N)cc2)n1,inactive,
Cc1ccc(COc2ccc(Br)cc2/C=N/O)cc1,1.58 µM (active),
CCCCN(C)CCCNC(=O)CS(=O)Cc1nc(-c2ccc(OC)c(OC)c2)oc1C (centres undefined),inactive,

SMILES,AC50,"activity, negative = inhibition"
Cc1cccc(CNc2ncncc2-c2ccccc2Cl)c1,3.16 µM (active),
COc1ccc(COC(=O)N/N=C2/C[C@@H](O)[C@@H](O)[C@@H]3[C@@H]4C(=O)N(c5cccc(Oc6ccccc6)c5)C(=O)[C@H]4CC[C@H]23)cc1,,3.29% [at 11.4 µM] (inactive)
N#Cc1c(-c2ccc3c(c2)OCO3)ccn2nc(-c3cccc(C(F)(F)F)c3)nc12,0.0562 µM (active),
Cc1nnc(NC(=O)CSc2ncnc3c2cnn3-c2ccccc2C)s1,inactive,
Cc1ccc(OCC(=O)NNC(=O)c2cccnc2)cc1,inactive,
CCOC(=O)N1CCN(C(=O)CN(C)S(=O)(=O)c2ccc3c(c2)C(C)(C)C(=O)N3C)CC1,inactive,
COc1cc(NC(=O)c2c(F)cccc2F)nc(OC)n1,20 µM (active),
OCCNc1nc(NCCC2=CCCCC2)nc(N2CCOCC2)n1,0.708 µM (active),
O=C(CCCn1c(=S)[nH]c2cc3c(cc2c1=O)OCO3)N1CCN(c2ncccn2)CC1,12.6 µM (active),
COc1cc(C)ccc1OCCCOc1ccccc1Cl,2.51 µM (active),
O=c1c(-c2ccc(F)cc2)nc2cncnc2n1C1CC1,0.158 µM (active),
CCCC[P+](CCCC)(CCCC)Cc1ccc(NC(=O)[C@@H](Cc2ccc3ccccc3c2)NC(=NC2CCCCC2)NC2CCCCC2)cc1,31.6 µM (active),
C=CCN1C(=CCO)[C@H]2C[C@H]3[C@@H]1CC[C@@]31c3ccccc3N3C=C4[C@@H]5N(/C=C/2[C@H]31)c1ccccc1[C@]51CC[C@H]2[C@H]1C[C@@H]4/C(=C/CO)N2CC=C,,-3.83% [at 25.6 µM] (inactive)
COCCn1c(=O)c(-c2ccccc2)nc2cncnc21,0.794 µM (active),
COCCCNC(=O)C(=O)N/N=C/c1ccc(OCC(=O)Nc2cccc(Cl)c2C)c(OC)c1,inactive,
Nc1ccc(S(=O)(=O)Nc2ccc(Cl)nn2)cc1,inactive,
CC1(C)S[C@@H]2[C@H](NC(=O)[C@@H](NC(=O)N3CCNC3=O)c3ccccc3)C(=O)N2[C@H]1C(=O)O,,1.79% [at 25.6 µM] (inactive)
C=CCNC(=O)c1ccc(-c2nc(-c3ccc(Cl)c(Cl)c3)cs2)cc1,inactive,
O=C(O)/C=C/C(=O)Nc1ccccc1-c1ccccc1,inactive,
Cn1cnc([N+](=O)[O-])c1[Se]c1nc(N)nc2c1ncn2[C@@H]1O[C@@H](CO)[C@H](O)[C@@H]1O,,-12.8% [at 2.29 µM] (inactive)
O=C1S/C(=C/c2ccc(N3CCOCC3)o2)C(=O)N1Cc1ccc(F)cc1,3.55 µM (active),
CC[C@@H](Nc1ncnc2nc[nH]c12)C(=O)O,,-2.91% [at 11.4 µM] (inactive)
C[N+]1(C)CCC(=C(c2ccccc2)c2ccccc2)CC1,inactive,
c1cncc(-c2nc(NCc3cccs3)c3ccccc3n2)c1,0.316 µM (active),
CCCN(CCC)C(=O)[C@@H](CCC(=O)O)NC(=O)c1ccccc1,inactive,
Cc1nc2cnc(Oc3cccc(Cl)c3)nc2n(C2CC2)c1=O,6.31 µM (active),

SMILES,AC50,"activity, negative = inhibition"
Cc1ccccc1C(=O)NN(C)c1nc2ccccc2nc1C(F)(F)F,inactive,
NC(=O)N[C@H]1NC(=O)NC1=O,,-5.86% [at 25.6 µM] (inactive)
CC(C)CN1CCCC2(CCN(S(=O)(=O)c3ccccc3)CC2)C1,inactive,
Cc1ccc(-c2nn3c(C)nnc3c3ccccc23)cc1S(=O)(=O)NCCN1CCOCC1,inactive,
CC(C)CNS(=O)(=O)c1cc(C(=O)N2CC(C)OC(C)C2)c(Cl)cc1Cl (centres undefined),inactive,
COC(=O)C/C=C\[C@@H](C)[C@@H](/C=N\OC[C@@H](O)[C@H]1O[C@H]2OC(C)(C)O[C@H]2[C@@H]1O)NS(=O)(=O)c1ccc(C)cc1,,0.282% [at 11.4 µM] (inactive)
O=C(CCC(=O)c1cccs1)OCC(=O)N1CCN(C(=O)c2ccco2)CC1,inactive,
COc1ccccc1C/C(N)=N/OC(=O)c1ccc(C)c([N+](=O)[O-])c1,14.1 µM (active),
CCN(CC)S(=O)(=O)c1ccc(C(=O)NC2=C(C(=O)OC)SCC2)cc1,12.6 µM (active),
COc1ccc(N2CCN(CCNC(=O)C3CCN(S(=O)(=O)c4cccs4)CC3)CC2)cc1,inactive,
COc1ccc(-c2nc3cnc(Nc4cccc(OC)c4)nc3n(Cc3cccs3)c2=O)cc1,inactive,
CC(=O)Nc1sc2c(c1C(N)=O)CCCC2,3.16 µM (active),
CCN(CC)CCC[C@H](C)Nc1c2ccc(Cl)cc2nc2ccc(OC)cc12,2 µM (active) and 1 µM (active),
CCC(Sc1ncccc1C(=O)O)C(=O)N1CCOCC1 (centres undefined),inactive,
Cc1ccc(Cc2cnc(NC(=O)c3cccs3)s2)cc1,1.41 µM (active),
Cc1noc(C)c1C(=O)N1CCC2(CCN(Cc3ccncc3)CC2)CC1,inactive,
Cc1ccc(C)c(Cn2c(C(=O)OC(C)C)cc3c2ccn3C)c1,12.6 µM (active),
NC(=O)CC(c1ccccc1)c1ccco1 (centres undefined),inactive,
CC(C)Cc1ccc([C@H](C)C(=O)O)cc1,inactive,
O=S(=O)(c1ccccc1)N1CCC2(CC1)CN(c1ccccn1)C2,inactive,
Nc1cc(Cl)nc(N/N=C/c2ccccc2[N+](=O)[O-])n1,2 µM (active),
CCC1Oc2ccccc2N(CC(=O)NCCCN2CCCCC2C)C1=O (centres undefined),inactive,
CN1CCN(C(c2ccccc2)c2ccccc2)CC1,inactive,
COCCNc1ccnc(-c2c(C)noc2C)n1,2.51 µM (active),
Cn1c(=O)cc(OCCCC(=O)Nc2cccnc2)c2ccccc21,2 µM (active),
CCN(CC)C(=O)C1CCN(S(=O)(=O)c2ccc3oc4ccccc4c3c2)CC1,inactive,
